Inhibition data for 28 compounds are collected here from PubChem BioAssay.

Assay [1] deals with Nuclear receptor coactivator 1 (Homo sapiens) (UniProt Q15788). Briefly: NCOA1 GAL4-fusion reporter inhibition – cell-based, luminescence, quadruplicate, confirmation (AID 588820;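 active = mean inhibition above 46.68%, the untreated control wells mean plus 3 SD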;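 note: 0% = DMSO wells and 100% = gossypol 36 µM treated wells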). The note with it: HEK293 GAL4-SRC1 luciferase reporter, at 3.6 µM, hits give high values. (In general: A reporter such as luciferase makes a cellular process visible.)
Assay [2] in a line: repression of VP16-driven luciferase reporter – cell-based, luminescence, high throughput, counter-screen for SRC1 inhibitor project (AID 588824). As to conditions: cell-based VP16 transactivation luciferase luminescence; at 3.6 µM; hits give high values.
The subject of assay [3] is transactivating tegument protein VP16 (Human herpesvirus 1). In words: compounds suppressing VP16-driven luciferase signal – cell-based, luminescence, single concentration, counter-screen for SRC2 inhibitor project (AID 652007; in the data active = inhibition above about 36%). The note with it: cell-based VP16 transactivation luciferase reporter, at 8.9 µM, hits give high values. For orientation: The purpose of a counterscreen is to sort out artefacts and off-target activity.

Assay [4] has as its target Nuclear receptor coactivator 2 (Homo sapiens) (UniProt Q15596). Briefly: inhibition of GAL4-SRC2 driven luciferase expression – cell-based, luminescence, HEK293, triplicate, confirmation (AID 652008;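 active = mean inhibition above 46.5%, the solvent-only control mean plus 3 SD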;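 note: 0% = DMSO-treated cells and 100% = Gossypol at 36 µM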). The note with it: HEK293 GAL4-SRC2 luciferase reporter, at 8.9 µM, hits give high values.
The target in assay [5] is Receptor-interacting serine/threonine-protein kinase 2 (Homo sapiens) (UniProt O43353). In words: inhibitors of RIPK2 association with NOD2 – fluorescence, CHO cells, BLA complementation, triplicate, confirmation (AID 624370;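 active = mean inhibition across replicates above a set limit taken from the earlier primary screen, cut at about 21% in these data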;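 note: 0% = DMSO-only wells and the high end = clavulanate BLA-blocked wells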). The note with it: CCF4 FRET, at 4.98 µM, hits give high values.
Assay [6] in a line: BLA reporter readout interference – cell-based, CHO-K1 CMV-bla, CCF4 FRET, fluorescence, artefact control for NOD2-RIPK2 interaction inhibitor project, confirmation (AID 624371;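 active = mean inhibition above the low-control mean inhibition plus three low-control SD, cut at about 11% in these data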;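 note: 0% = DMSO only wells and 100% = clavulanate high control wells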). The note with it: CCF4 FRET ratio, counterscreen, at 4.98 µM, hits give high values.
A short description of assay [7]: StAR promoter reporter inhibitors, counter-screen for LRH-1 inverse agonist project, cell-based, luminescence, high throughput (AID 651611; in the data active = inhibition above about 28%). As to conditions: StAR promoter luciferase reporter counterscreen, at 3.6 µM, hits give high values.
Assay [8] concerns the target Nuclear receptor subfamily 5 group A member 2 (Homo sapiens) (UniProt O00482). In words: NR5A2 activity suppression in reporter cells – cell-based, luminescence, confirmation (AID 651613; in the data active = inhibition above about 42%;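 note: HEK293T cells co-transfected with LRH-1 and StAR promoter luciferase reporter; 0% = vehicle wells and 100% = parental cells lacking receptor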). The note with it: cell-based LRH-1 luciferase reporter, inverse agonism; at 3.6 µM; hits give high values.
The target of assay [9] is Steroidogenic factor 1 (Homo sapiens) (UniProt Q13285). Briefly: inverse agonism at SF1 nuclear receptor – cell-based, luminescence, high throughput, counter-screen for LRH-1 inverse agonist project (AID 651614; in the data active = inhibition above about 44%;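 note: cells cotransfected with StAR promoter reporter and SF1 expression vector; 0% = vehicle on cells with receptor and 100% = vehicle on cells lacking receptor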). As to conditions: cell-based SF1 luciferase reporter, at 3.6 µM, hits give high values.
A short description of assay [10]: compounds suppressing VP16-driven luciferase signal – cell-based, luminescence, high throughput, counter-screen for LRH-1 inverse agonist project (AID 651615; in the data active = inhibition above about 33%). As to conditions: Gal4-VP16 luciferase reporter cells, at 3.6 µM, hits give high values.
Assay [11] can be described thus: VP16-driven transactivation reporter suppression – cell-based, luminescence, HEK293, counter-screen for COUP-TFII antagonist project (AID 687007; in the data active = inhibition above about 13%). As to conditions: HEK293 Gal4-VP16 luciferase reporter, at 8.5 µM, hits give high values.
Assay [12] addresses COUP transcription factor 2 (Homo sapiens) (UniProt P24468). In words: retest of COUP-TFII reporter suppressors – cell-based, luciferase reporter, HEK293, triplicate, confirmation (AID 687008;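 active = mean inhibition over three repeats above a set limit taken from the earlier primary screen, cut at about 38% in these data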;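 note: 100% = cells given the luciferase reporter alone without the COUP-TF2 vector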). As to conditions: HEK293 NGFI-A luciferase reporter, luminescence; at 8.5 µM; hits give high values.

Each structure is given as a SMILES string. A number with no mark means an inactive call. This is one part of the list. The source made the active and inactive calls. Cut-off read from the data, not from the text of the source, unless noted: active = inhibition above about 25%; inactive = the rest.

Chain of Nuclear receptor coactivator 1 (Homo sapiens) (Q15788 whole entry, looked up, the tested form may be a part): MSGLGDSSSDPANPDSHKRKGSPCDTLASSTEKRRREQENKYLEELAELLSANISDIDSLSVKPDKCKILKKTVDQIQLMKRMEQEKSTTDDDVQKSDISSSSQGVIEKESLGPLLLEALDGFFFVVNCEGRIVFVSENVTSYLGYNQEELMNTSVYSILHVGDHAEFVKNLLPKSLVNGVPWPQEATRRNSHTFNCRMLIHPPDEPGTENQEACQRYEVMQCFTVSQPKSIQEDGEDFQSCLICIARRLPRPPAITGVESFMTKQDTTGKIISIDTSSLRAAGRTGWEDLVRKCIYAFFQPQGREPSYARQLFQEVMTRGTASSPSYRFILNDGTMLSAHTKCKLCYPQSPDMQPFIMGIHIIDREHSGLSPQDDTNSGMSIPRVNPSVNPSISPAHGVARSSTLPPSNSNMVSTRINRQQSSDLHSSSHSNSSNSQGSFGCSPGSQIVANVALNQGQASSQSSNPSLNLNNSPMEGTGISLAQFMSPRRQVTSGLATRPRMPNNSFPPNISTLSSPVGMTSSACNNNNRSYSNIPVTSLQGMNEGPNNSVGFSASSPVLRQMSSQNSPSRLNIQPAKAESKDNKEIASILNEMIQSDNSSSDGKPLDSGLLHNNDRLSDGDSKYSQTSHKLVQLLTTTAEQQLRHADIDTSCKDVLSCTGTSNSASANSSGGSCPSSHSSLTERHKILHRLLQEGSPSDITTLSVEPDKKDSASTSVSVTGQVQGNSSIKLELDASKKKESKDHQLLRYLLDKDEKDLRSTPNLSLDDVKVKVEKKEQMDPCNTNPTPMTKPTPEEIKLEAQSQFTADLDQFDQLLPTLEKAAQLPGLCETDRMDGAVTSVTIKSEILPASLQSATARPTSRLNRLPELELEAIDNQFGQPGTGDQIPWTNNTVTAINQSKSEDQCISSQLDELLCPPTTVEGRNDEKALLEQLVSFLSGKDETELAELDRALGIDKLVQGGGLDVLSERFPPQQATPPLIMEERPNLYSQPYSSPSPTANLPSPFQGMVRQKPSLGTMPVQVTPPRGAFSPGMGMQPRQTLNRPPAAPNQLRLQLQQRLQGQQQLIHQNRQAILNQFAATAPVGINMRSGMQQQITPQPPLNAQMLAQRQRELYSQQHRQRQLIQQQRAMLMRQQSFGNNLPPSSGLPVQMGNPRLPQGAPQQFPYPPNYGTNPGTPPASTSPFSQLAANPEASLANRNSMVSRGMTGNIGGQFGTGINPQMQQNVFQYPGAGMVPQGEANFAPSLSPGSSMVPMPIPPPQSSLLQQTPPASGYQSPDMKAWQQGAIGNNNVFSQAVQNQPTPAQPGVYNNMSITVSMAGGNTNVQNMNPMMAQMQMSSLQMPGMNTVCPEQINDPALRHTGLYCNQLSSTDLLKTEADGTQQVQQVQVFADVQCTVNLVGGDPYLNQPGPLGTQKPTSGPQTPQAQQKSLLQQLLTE
Chain of Receptor-interacting serine/threonine-protein kinase 2 (Homo sapiens) (O43353 whole entry, looked up): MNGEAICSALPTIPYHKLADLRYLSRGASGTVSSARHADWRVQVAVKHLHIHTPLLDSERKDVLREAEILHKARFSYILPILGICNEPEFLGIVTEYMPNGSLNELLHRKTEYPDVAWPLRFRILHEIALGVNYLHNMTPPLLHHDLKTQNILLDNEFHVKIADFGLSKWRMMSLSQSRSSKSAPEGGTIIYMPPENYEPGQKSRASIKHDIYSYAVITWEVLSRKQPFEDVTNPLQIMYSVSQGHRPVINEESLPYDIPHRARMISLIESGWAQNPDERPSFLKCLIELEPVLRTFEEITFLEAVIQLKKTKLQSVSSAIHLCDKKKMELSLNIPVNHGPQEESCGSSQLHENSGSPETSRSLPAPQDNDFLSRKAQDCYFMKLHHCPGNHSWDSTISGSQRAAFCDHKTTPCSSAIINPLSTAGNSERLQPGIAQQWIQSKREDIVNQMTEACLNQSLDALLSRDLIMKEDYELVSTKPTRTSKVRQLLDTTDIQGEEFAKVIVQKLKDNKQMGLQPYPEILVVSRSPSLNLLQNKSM
Chain of Nuclear receptor coactivator 2 (Homo sapiens) (Q15596 whole entry, looked up, the tested form may be a part): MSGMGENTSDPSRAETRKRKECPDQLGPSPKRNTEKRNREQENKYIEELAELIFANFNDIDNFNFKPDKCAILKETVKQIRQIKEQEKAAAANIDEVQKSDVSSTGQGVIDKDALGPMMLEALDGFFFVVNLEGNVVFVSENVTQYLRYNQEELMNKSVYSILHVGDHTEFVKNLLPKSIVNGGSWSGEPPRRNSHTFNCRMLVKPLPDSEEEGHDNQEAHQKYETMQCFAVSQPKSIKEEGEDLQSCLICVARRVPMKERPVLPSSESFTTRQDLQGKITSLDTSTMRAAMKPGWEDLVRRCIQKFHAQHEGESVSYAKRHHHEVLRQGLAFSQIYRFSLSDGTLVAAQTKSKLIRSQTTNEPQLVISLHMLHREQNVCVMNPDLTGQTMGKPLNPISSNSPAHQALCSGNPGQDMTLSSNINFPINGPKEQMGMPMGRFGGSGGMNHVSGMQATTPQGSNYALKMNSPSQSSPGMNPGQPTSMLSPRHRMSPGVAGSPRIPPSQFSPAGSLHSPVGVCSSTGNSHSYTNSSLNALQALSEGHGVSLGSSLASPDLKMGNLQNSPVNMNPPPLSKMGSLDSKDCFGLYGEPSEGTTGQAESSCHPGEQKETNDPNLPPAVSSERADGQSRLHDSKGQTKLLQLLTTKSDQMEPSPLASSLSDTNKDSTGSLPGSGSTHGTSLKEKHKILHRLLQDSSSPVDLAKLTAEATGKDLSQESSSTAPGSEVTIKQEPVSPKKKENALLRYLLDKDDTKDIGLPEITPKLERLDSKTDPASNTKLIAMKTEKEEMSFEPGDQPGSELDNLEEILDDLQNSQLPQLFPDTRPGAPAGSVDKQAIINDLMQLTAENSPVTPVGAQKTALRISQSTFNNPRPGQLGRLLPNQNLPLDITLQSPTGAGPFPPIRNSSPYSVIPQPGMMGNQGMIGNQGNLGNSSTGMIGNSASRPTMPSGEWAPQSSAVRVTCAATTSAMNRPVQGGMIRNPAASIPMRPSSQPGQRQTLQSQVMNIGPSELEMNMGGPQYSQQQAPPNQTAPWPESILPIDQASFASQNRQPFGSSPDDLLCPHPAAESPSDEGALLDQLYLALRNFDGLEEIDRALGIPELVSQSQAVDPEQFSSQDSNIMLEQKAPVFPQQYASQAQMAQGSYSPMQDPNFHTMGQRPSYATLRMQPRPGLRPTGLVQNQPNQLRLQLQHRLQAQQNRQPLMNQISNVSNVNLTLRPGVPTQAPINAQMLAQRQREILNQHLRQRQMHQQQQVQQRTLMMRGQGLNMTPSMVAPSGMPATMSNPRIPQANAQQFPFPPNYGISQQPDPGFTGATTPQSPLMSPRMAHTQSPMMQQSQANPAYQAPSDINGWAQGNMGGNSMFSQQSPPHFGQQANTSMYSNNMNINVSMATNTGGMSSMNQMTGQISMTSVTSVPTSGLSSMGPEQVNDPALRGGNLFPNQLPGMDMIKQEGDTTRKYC
Chain of COUP transcription factor 2 (Homo sapiens) (P24468 whole entry, looked up): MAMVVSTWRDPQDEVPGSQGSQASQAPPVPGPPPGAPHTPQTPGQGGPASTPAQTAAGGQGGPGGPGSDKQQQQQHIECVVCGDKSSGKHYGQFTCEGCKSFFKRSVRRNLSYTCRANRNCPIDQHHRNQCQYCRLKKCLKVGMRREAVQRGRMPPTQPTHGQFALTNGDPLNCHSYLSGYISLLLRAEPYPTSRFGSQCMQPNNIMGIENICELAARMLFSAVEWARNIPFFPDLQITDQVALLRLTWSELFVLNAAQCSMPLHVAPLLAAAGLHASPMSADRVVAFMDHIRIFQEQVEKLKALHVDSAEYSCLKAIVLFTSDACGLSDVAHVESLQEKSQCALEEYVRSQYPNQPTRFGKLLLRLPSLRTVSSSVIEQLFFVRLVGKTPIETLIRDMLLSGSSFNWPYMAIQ
Chain of Nuclear receptor subfamily 5 group A member 2 (Homo sapiens) (O00482 whole entry, looked up): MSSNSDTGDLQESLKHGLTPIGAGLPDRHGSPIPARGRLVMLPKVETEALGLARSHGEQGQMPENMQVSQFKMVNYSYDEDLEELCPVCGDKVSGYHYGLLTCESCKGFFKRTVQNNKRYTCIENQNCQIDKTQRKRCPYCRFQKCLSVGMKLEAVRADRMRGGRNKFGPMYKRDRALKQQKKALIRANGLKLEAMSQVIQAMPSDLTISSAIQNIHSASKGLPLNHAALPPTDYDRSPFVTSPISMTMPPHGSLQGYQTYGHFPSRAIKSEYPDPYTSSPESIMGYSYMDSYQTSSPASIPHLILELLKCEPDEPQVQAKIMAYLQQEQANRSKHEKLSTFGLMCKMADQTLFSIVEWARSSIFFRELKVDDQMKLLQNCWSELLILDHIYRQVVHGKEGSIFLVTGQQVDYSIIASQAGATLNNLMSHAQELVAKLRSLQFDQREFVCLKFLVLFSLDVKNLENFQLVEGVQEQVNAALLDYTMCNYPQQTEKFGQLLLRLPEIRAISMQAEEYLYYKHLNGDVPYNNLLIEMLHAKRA
Chain of Steroidogenic factor 1 (Homo sapiens) (Q13285 whole entry, looked up, the tested form may be a part): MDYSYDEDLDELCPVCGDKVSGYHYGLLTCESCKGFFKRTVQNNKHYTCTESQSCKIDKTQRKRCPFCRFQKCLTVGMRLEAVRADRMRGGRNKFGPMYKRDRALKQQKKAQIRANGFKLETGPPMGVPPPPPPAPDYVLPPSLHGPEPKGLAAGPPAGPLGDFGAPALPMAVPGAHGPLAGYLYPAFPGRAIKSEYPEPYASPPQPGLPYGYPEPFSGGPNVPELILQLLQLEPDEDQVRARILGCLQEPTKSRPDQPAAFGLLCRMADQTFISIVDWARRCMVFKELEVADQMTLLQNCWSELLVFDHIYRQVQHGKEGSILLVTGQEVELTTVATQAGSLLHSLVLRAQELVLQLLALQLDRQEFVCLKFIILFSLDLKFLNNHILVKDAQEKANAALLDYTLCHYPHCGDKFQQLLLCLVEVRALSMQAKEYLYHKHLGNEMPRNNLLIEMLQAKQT

Consider `Cc1ccc(C(=O)c2cccc(N)c2)cc1C`, for which the inhibition in assay [1] is -41.2%; in assay [2], 3.5%; in assay [3], 58% (active); in assay [4] it was 76.3% (active).
The corresponding values for `CCOC(=O)c1c(C)cc2c(CO)n[nH]c(=O)c2c1C` are 11.6%, 23.1%, -8.56% and 34.9%.
The matching figures for `CCn1c(Oc2cccc(Br)c2)nc2c1c(=O)n(C)c(=O)n2C`: 15.8%, 12.3%, -33.4% and 10.2%.
In the case of `Cn1nnnc1Sc1ncnc2scc(-c3ccc4c(c3)OCO4)c12`, the inhibition in assay [1] was 0.44%; in assay [2] it was 3.16%; in assay [3], 0.45%; in assay [4], 21.4%.
With `O=C(Cc1csc(Nc2nc(=S)[nH]c3ccccc23)n1)NCCCN1CCN(c2cccc(Cl)c2)CC1`, the results for the inhibition in [5] and in assay [6] were 38% (active) and 55.8% (active), respectively.
As for `Cc1ccc(-c2nnc(SCC(=O)Nc3ccccc3F)o2)cc1`, the inhibition is -8.02% in assay [1], 26.2% (active) in assay [2], 19.4% in assay [3] and 60% (active) in assay [4].
On to `CCN(CC)CC(C)(C)C(=O)/C=C/c1ccc(/C=C/C(=O)C(C)(C)CN(CC)CC)cc1`, for which the inhibition is 84.5% (active) in assay [2]; 84.9% (active) in [7]; 99.6% (active) in [8]; 95.1% (active) in assay [9]; 88.8% (active) in assay [10].
In the case of `CC(C)(C)OC(=O)N1CCC(NC(=O)c2[nH]cnc2C(=O)N[C@@H](Cc2ccccc2)C(=O)OCc2ccccc2)CC1`, the inhibition in assay [5] is 16.1%; in assay [6], -4.79%.
The matching figures for `CN1CCN(/N=C/c2ccc(-c3ccc([N+](=O)[O-])cc3)o2)CC1`: 17.4% and 23.5% (active).
In the case of `COc1cccc2sc(N(CCCN(C)C)C(=O)CCS(=O)(=O)c3ccccc3)nc12`, the inhibition in assay [5] is 40.3% (active); in assay [6], 8.45%.
As to `O[C@H]1C[C@H](c2ccc(Cl)cc2)N(Cc2cccs2)C[C@@H]1n1cc(C2CC2)nn1`, the inhibition in assay [5] was -0.97%; in assay [6], 0.34%.
The corresponding values for `COc1ccc(C(C[N+](=O)[O-])n2nc(C)cc2C)cc1` (stereo unspecified) are 40.9% (active) and -5.9%.
For the compound `CC(=O)Nc1ccc(C=Cc2ccc([N+](=O)[O-])cc2)cc1`, the inhibition in assay [5] was 21.3% (active); in assay [6] it was 33.9% (active).
The matching figures for `Cc1nnc(SCC(=O)Nn2cnnc2)s1`: -0.84% and -0.41%.
Consider `COc1ccc2c(=O)cc(-c3ccncc3)oc2c1OC`, for which the inhibition is 43.9% in assay [1], 19.3% in assay [2], -15.8% in [3] and 41.5% in [4].
For the compound `COc1ccc(C2=CC(c3cccc(OC)c3)n3nnnc3N2)cc1` (stereo unspecified), the inhibition in [5] was 3.71%; in assay [6], 10.4% (active).
For the compound `COc1ccc2c(c1OC)C(=O)OC2Nc1nc(-c2ccccc2)cs1` (stereo unspecified), the inhibition in assay [5] was 10.3%; in assay [6], 6.11%.
Regarding `COc1ccc(-c2noc(CCCCC(=O)N3CCN(c4cc(C)ccc4C)CC3)n2)cc1`, the inhibition in assay [1] was -26%; in assay [2], 32.4% (active); in assay [3], 29.6%; in assay [4], 48.2% (active).
Consider `CCOC(=O)C1=C(C)N(C[C@@H]2CC[C@@H](Cc3ccc(-c4ccccc4)cc3)O2)C(=O)NC1c1ccc([N+](=O)[O-])cc1` (stereo partly specified), for which the inhibition in [5] is -2.24%; in assay [6], -1.01%.
For the compound `Cc1ccc(-c2cc(C(=O)NCCCN3CCOCC3)no2)cc1`, the inhibition in assay [1] is 8.12%; in [2] it was -4.18%; in assay [3], -12.9%; in assay [4] it was 53.2% (active).
The corresponding values for `O=C(Nc1ccc2c(c1)OCCO2)C(c1cc2ccccc2o1)N1CCN(c2ccc(F)cc2)CC1` (stereo unspecified) are 3.86%, -2.84%, -43.1% and 28.6%.
As to `C=CCNc1ncnc2ccc(Br)cc12`, the inhibition in assay [1] is 30.3%; in assay [2], 21%; in assay [3], 1.3%; in [4], 42.1%; in [11], 9.27%; in [12], 22.7%.
For the compound `Cc1cc(Nc2cccc(Cl)c2)nc(NCc2ccccc2)n1`, the inhibition in assay [1] was -6.91%; in assay [2] it was 12.4%; in assay [3] it was -3.2%; in assay [4] it was 13.1%.
`O=C1CC(C(F)(F)C(F)(F)C(F)(F)C(F)(F)F)=Nc2ccccc2N1`: the inhibition in [5] was -1.13%; in assay [6] it was 0.83%.
For `Cc1ccccc1Cn1c(C)nc2ccccc21`, the inhibition was -27.4% in [1], 29.1% (active) in assay [2], 20% in assay [3] and 27% in [4].
The corresponding values for `CC1CCN(c2ccc(-c3cccc(NC(=O)C(F)(F)F)c3)nn2)CC1` are -55.7%, -29.6%, -9.14% and 60% (active).
As to `OC[C@@H]1CN(Cc2ccncc2)C[C@H](n2cnc3c(N4CCN(c5ccccc5)CC4)ncnc32)O1`, the inhibition in assay [1] was 2.2%; in assay [2], 37.8% (active); in assay [11], 8.35%; in assay [12], 44.6% (active).
Regarding `O=C(Nc1cccc2c1CCCC2)c1cc([N+](=O)[O-])ccc1Cl`, the inhibition was 19% in assay [1], 25% in [2], 48.5% (active) in [3] and 62.2% (active) in assay [4].

In general, inhibition refers to the drop in the measured response relative to a control, in per cent.
